# Whole data set: some 25,000 sequences, median “ln(normalized median fluorescence intensity)” near 7.1, cut for the highest 2% near 10. For the sample, the highest values were picked, then their nearest neighbours and some sequences at random.
# System: PfSIP2 AP2 domain 1 (GST-tagged)
# Experiment: gcPBM binding intensity (ln(normalized median fluorescence intensity)); higher = stronger DNA binding
# Outline: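 GST-tagged P. falciparum DNA-binding domains, expressed in E. coli (about 25 μg on average), were applied for 1 h to an Agilent 4 × 180k array of primer-extended double-stranded 36-bp intergenic genomic probes plus negative controls. The binding buffer was 1× PBS with 1% milk, 0.2 mg/ml BSA, 0.5% salmon testes DNA and 0.03% Triton X-100. Bound protein was detected with Alexa488 anti-GST antibody and scanned at 488 nm. Binding intensity is the highest Masliner-normalised natural-log median intensity across replicate spots of either probe orientation.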
row,Sequence,gcPBM binding intensity (ln)
1,TTGATTATAATTAGTACACACAAAATACATGCGGGG [CACACA_site2277],7.82
2,ATACGATTGCAGTCAAAAAGGAAAATATAAAAAAAG [XGTACX_negctrl_site124],7.29
3,TTCTAATATTTACATAATATATAGAAATATAAAGGT [XGTACX_negctrl_site504],7.4
4,CTCATTTTGTTAATGGTGCAAAAAAAAAAAAAAAAA,11
5,AATATAATATAATGCACACATAAAAAAAAAAAAATC [CACACA_site1303],7.43
6,TTGACAGGAACGTTGGTGCACGTACTGTTTTTCTTT [GTGCAC_site9389],10.7
7,GCCGCACCCAGATACGCACACAAGAAAAAAATATTC [CACACA_site3456],11.1
8,TATTTATATTTATACACACACACAAAAAAAAAAAAA [CACACA_site6817],7.22
9,ATATATATATATGTATGTATATATATATGTTTGATT [XGTACX_negctrl_site62],9.56
10,ATAAATAAATGGTGTTGTACTCTATTATATATATAT [XGTACX_site7835],8.66
11,CATTTTGTTTTAAAGTGTACATTATGTAATATAAAA [XGTACX_site647],7.15
12,TTTCTTTTTAAATAGGTGCATATTTTTATAAATATA,11
13,AAAATACGAATATAAACATGCACCATATAGAACAAA [TGCATGCA_site925],10.7
14,GTTCAATTATTTTTATGTACATATATTTTTTTCTTT [XGTACX_site2505],7.46
15,TGTGTTCATATATGCACACGCATATATATTATTGTT [CACACA_site3822],7.02
16,AAAATTAAAAAAATAAATACATTATATAATTAAAAA [CACACA_negctrl_site1426],6.77
17,TATACCTTAATATACACACATACATATATATATATA [CACACA_site1339],9.12
18,TACAAATATATATGCACACACATATACATACATATA [CACACA_site2182],7.31
19,TACAAATATATATGCACACACATATCTGTATATGTG [CACACA_site5663],7.66
20,TGAATATGTAAATGCACACCAAAAAAAAAAAAAAAA [CACACA_site3566],7.29
21,TATGTATTTTTATGCACACATGCGTGGCTTATATAA [CACACA_site387],7.39
22,AACATATTGGATTTAGTGCACATATATATCATAATA,10.3
23,AAAAAAAAATTATTCACACATATATATATATATATA [CACACA_site5579],9.38
24,AAAAAAAAAAAAAAAGCACACACCAATGAGCAGCTT [CACACA_site1845],7.62
25,GAAATTATGTAAAAAAGTACTAACATACATATATAT [XGTACX_site1794],7.18

row,Sequence,gcPBM binding intensity (ln)
1,AAAAAAAATTATATATGTACTTATTAATCCTTATAT [XGTACX_site1389],6.86
2,CATATATGGTTATATACATGCACCATTATATTATTA [TGCATGCA_site520],10.3
3,ATATATATTGTACTAGTGCATATATATACATATATT,8.43
4,GCAGCAGCATTTTCAGTGCATTATTATATTGTTCAT [GTGCAC_site9926],7.98
5,AAAATTATTTAGTAAGTGCAAAAAAAAAAAAAAAAA,8.21
6,ATTATATATAATATAGTGCATGTAAAAAATAAAACA,10
7,GTTGTGTAATTCGTAACACACATAAAATATATATAA [CACACA_site6059],6.97
8,CATGCCGTTAAATTATGTACTTATTATTTTAATATG [XGTACX_site4209],7.03
9,TATACAATATAAAATACACACGCACCCAAAAAAAAA [CACACA_site9174],10.4
10,AGATATATATATAGGTGTACTGGAATGAAATTGTTT [XGTACX_site8200],6.94
11,ATATATGTATTTAATACACACAAAACTTTCATTCCA [CACACA_site3531],6.9
12,TATGTACACCCATATACACACCTCTATAATATATAT [CACACA_site4563],7.29
13,TTCTTAAAAGGAAAGGTGCAACTTTATCATTTTCTT,10.9
14,TACGCACAAAAATATACACACACACCGATATATTTA [CACACA_site9213],7.15
15,GAAAAAAAAAAAAATACACACAAATTGGTATATAAC [CACACA_site6315],6.75
16,GATAATCAGAATGGGGTGCAAAGAAAAAAAAAAAAA,11.3
17,TTAACGCTTATTTTTTGTACTTATTTTATTTTAAAT [XGTACX_site3977],7.22
18,TATATTAACAAAATGGTGCAATAATTTCTATATTGT [GTGCAC_site9430],9.87
19,TTTTTATTTTATAATATATTCCTTTTCCTTTCTTTC [CACACA_negctrl_site245],6.64
20,TATATTAACAAAATGGTGCAATAATTTCTATATTAT [GTGCAC_site9857],10.4
21,ATATATAAAAAATGTGGTACATTCATTTATTATACA [XGTACX_site3495],6.96
22,TGTTGTATATCTCTATATAGCTATATTGTATATATA [TGCATGCA_negctrl_site323],6.97
23,CATATAAATATTTGTGCACACAATTATTAATAATTA [CACACA_site3884],9.35
24,TAATTATGCAGACACACACACACACCCAACTAAAAA [CACACA_site2569],7.27
25,ATGTCATAAATGTACGCACACATACATAAACATATA [CACACA_site4530],7.33
